The results in this text go back to ChEMBL document CHEMBL4296182, “CO-ADD screening of NIH NCI Diversity Set V”.

The assay has as its system Staphylococcus aureus. Briefly: Antibacterial activity against Staphylococcus aureus MRSA ATCC 43300 (CO-ADD:GP_020); MIC in CAMBH media using NBS plates, by Resazurin F(560/590). The class given is functional. The conditions noted are these: Concentration 20 uM, ASSAY_TEST Inhibition of Bacterial Growth, detection method Resazurin, Fluorescence (ex560/em590), MEDIA CAMHB, plate type 384well, CORNING #3640, time 18 hr. On the technique in general: The colour change of resazurin is a common sign of viable cells or microbes.
Turning to `CCOC(=O)N1C/C(=C\c2ccccc2)C(=O)/C(=C/c2ccccc2)C1`, the Inhibition (as a rule, the relative decrease from the control value, in per cent) turned out to be 10.93%.

`O=C(Nc1ccc(Br)cc1)Nc1ccccc1Cl`: the Inhibition is recorded as 14.34%.

Take `N#C/C(=C\c1ccc(C#N)cc1)C(=O)c1ccccc1`: the Inhibition was -10.06%.

Turning to `Nc1ccc(-c2nc3nc(N)nc(N)c3nc2-c2ccc(N)cc2)cc1`, the Inhibition turned out to be 11.99%.

Regarding `Cc1cc(=O)oc2cc(OS(C)(=O)=O)ccc12`, the Inhibition is recorded as -6.24%.

Take `Nc1ccc(OC(=O)Nc2ccc(O)cc2)cc1`: the Inhibition was -11.3%.

In the case of `CCOC(=O)/C(C#N)=C/c1cccc(C)c1`, the Inhibition is given as 35.48%.

As to `Cc1nc(S)nc(O)c1CCC1OCCO1`, the Inhibition is 13.84%.

`N#CC1C(=O)NC(=O)C(C#N)C12CCCC(C(F)(F)F)C2` (centres undefined): the Inhibition was determined as 7.59%.

For the molecule `O=C1c2cc([N+](=O)[O-])ccc2-c2cc(Br)c(NC(=NO)C(F)(F)F)cc21`, the Inhibition came out at 19.28%.

On to `O=C(Nc1ccc(F)cc1)OCCOc1ccc(Br)cc1`, for which the Inhibition was found to be 6.52%.

With `O=C(O)CCC1(c2ccccc2)NC(=O)NC1=O` (centres undefined), the Inhibition is reported as 11.61%.

`CCOC(=O)c1c(C)nc(C)c(C(=O)OCC)c1-c1ccc(OC)cc1`: the Inhibition amounted to 0.94%.

As to `O=C(Nc1ccc2ccccc2c1)c1cccc(F)c1`, the Inhibition is recorded as -15.53%.

`CCOC(=O)c1c(N)ssc1=S`: the Inhibition came to 5.44%.

Regarding `O=C(Nc1ccc(C2=NCCCN2)cc1)Nc1ccc(C2=NCCCN2)cc1`, the Inhibition was 7.85%.

Regarding `CCOC(=O)/C=C/c1ccc(C(=O)OCC)[nH]1`, the Inhibition is 42.73%.

`CCOC(=O)c1nc(SC)n(C)c1C(=O)OCC`: the Inhibition is reported as 10.21%.

As to `c1ccc(CSc2nc3c[nH]cnc-3n2)cc1`, the Inhibition stood at 8.72%.

As to `CNC1(C(N)=O)CCNCC1`, the Inhibition is on record as 10.6%.

With `O=c1[nH]nc(-c2cc(-c3ccccc3)nc3ccccc23)o1`, the Inhibition is listed as 7.26%.

With `CC(C)(C)c1ccc(OC(=O)c2ccccc2)cc1`, the Inhibition was -7.46%.

For the molecule `NC(=O)c1cc(Br)cc(C2CCCCC2)c1O`, the Inhibition is 12.02%.

For `CC(=O)NS(=O)(=O)c1ccc2sc(C)nc2c1`, the Inhibition was 3.75%.

For the molecule `CCNc1ccccc1C(=O)O`, the Inhibition came to 19.64%.

Turning to `CN(C)c1ccc(/C=C2/C=C(c3ccc4c(c3)CCCC4)OC2=O)cc1`, the Inhibition came to 19.91%.

Turning to `CSc1cccc(NC(=O)Nc2ccccc2C(N)=O)c1`, the Inhibition came to 1.7%.

For `CCn1c2ccccc2nc2cc3c(cc21)c(Cl)c(=O)c1ccccc13`, the Inhibition is listed as 25.73%.

As to `Cc1ccc(NC(=S)NC(=O)c2ccccc2)cc1NC(=S)NC(=O)c1ccccc1`, the Inhibition is reported as 23.47%.

Consider `CN1N=C/C(=C/NC(N)=O)C1=O`, for which the Inhibition is -2.54%.

On to `O=C(Nc1ccc(Cl)c(Cl)c1)Nc1ccccc1O`, for which the Inhibition is listed as -10.29%.

Consider `CC(=O)OCC1OC(COC(C)=O)(c2ccc(C)cc2)C(OC(C)=O)C1OC(C)=O` (centres undefined), for which the Inhibition is on record as -7.68%.

In the case of `Cc1ccc(NC(=O)N2CCCCC2)cc1NC(=O)N1CCCCC1`, the Inhibition is -1.56%.

Regarding `Nc1nc(N)nc(-c2ccccc2-c2nc(N)nc(N)n2)n1`, the Inhibition came to 10.97%.

As for `O=C(O)CCC(=O)OCCN(Cc1ccc(Oc2ccc([N+](=O)[O-])cc2)cc1)C(=O)C(Cl)Cl`, the Inhibition is listed as -5.95%.

For the molecule `COC1OC(CO)C(N=C(C)C)C1O` (centres undefined), the Inhibition is recorded as -11.36%.

`COc1cccc(/C=C2\CCc3ccccc3C2=O)c1`: the Inhibition stood at 5.14%.

As for `O/N=C(/c1ccccc1)c1ccc2c3c(cccc13)CC2`, the Inhibition is given as -1.68%.

`Cc1nc(C(N)=O)nc2ccccc12`: the Inhibition came out at 17.26%.
